In PubChem BioAssay (EPA / NIEHS):
Activity calls are given as the source filed them. The calls were made as follows: active = hit-call score of the fitted dose curve at least 0.9, where 1 is the maximum; inactive = score below 0.9.

read-out: Monocyte Chemoattractant Protein-1 (MCP1), CCL2 (gene 6347); test: BSK_LPS_MCP1: BioMAP Diversity Plus: LPS Assay for Monocyte Chemoattractant Protein-1 (MCP1) Biomarker Activity (AID 2283081); conditions: primary human HUVEC with PBMC; actives raise or lower the signal;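 as to AC50: secreted MCP-1 protein quantified by ELISA in culture supernatant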
Method in brief: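 LPS-stimulated HUVEC/PBMC co-culture; chemical, 24 h; MCP-1 by ELISA; bidirectional fit vs DMSO; cytotoxicity via SRB (0.1% stain, 10% TCA fix, 560 nm) in parallel wells.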

Structure (SMILES)	outcome	AC50
COP(=O)(NC(C)=O)SC (stereo not given)	inactive	
CCOP(=O)(SC(C)CC)N1CCSC1=O (stereo not given)	inactive	
Cc1ccn2nc(S(=O)(=O)Nc3c(F)cccc3F)nc2n1	inactive	
CN1COCN(Cc2cnc(Cl)s2)C1=N[N+](=O)[O-]	inactive	
CC1=NNC(=O)N(/N=C/c2cccnc2)C1	inactive	
CNC(=O)Oc1cccc2c1OC(C)(C)O2	inactive	
S=C1NCCN1	inactive	
CCCSP(=O)(OCC)SCCC	inactive	
CCCCOC(=O)[C@@H](C)Oc1ccc(Oc2ccc(C#N)cc2F)cc1	inactive	
CCOC(=O)COc1cc(-c2nn(C)c(OC(F)F)c2Cl)c(F)cc1Cl	inactive	
CON=C(C(=O)OC)c1ccccc1CON=C(C)c1cccc(C(F)(F)F)c1		2.93 µM (active)
FC(F)C(F)(F)OCC(Cn1cncn1)c1ccc(Cl)cc1Cl (stereo not given)	inactive	
CCc1cccc(C)c1N(C(=O)CCl)C(C)COC (stereo not given)	inactive	
CCC(=O)Nc1ccc(Cl)c(Cl)c1	inactive	
CSc1nc(NC(C)C)nc(NC(C)C)n1	inactive	
CCOP(=O)(NC(C)C)Oc1ccc(SC)c(C)c1 (stereo not given)	inactive	
CCOP(=O)(OCC)Oc1cc(C)nc(C(C)C)n1	inactive	
CC[C@H](C)[C@H]1O[C@]2(C=C[C@@H]1C)C[C@@H]1C[C@@H](C/C=C(\C)[C@@H](O[C@H]3C[C@H](OC)[C@@H](O[C@H]4C[C@H](OC)[C@@H](NC)[C@H](C)O4)[C@H](C)O3)[C@@H](C)/C=C/C=C3\CO[C@@H]4[C@H](O)C(C)=C[C@@H](C(=O)O1)[C@]34O)O2		5.49 µM (active)

Structure (SMILES)	outcome	AC50
COc1ccc(C(=CC(=O)N2CCOCC2)c2ccc(Cl)cc2)cc1OC		1.25 µM (active)
C[N+]1(C)CCCCC1	inactive	
CCOP(=S)(OCC)Oc1cc(C)nc(C(C)C)n1	inactive	
CCCCN(CC)c1c([N+](=O)[O-])cc(C(F)(F)F)cc1[N+](=O)[O-]	inactive	
CC(Oc1cccc(Cl)c1)C(=O)O (stereo not given)	inactive	
CCCCSP(=O)(SCCCC)SCCCC		20 µM (active)
CCCCOC(=O)c1ccccc1C(=O)O	inactive	
O=C(O)c1cc(Oc2ccc(C(F)(F)F)cc2Cl)ccc1[N+](=O)[O-]	inactive	
COP(=O)(OC)SCn1c(=O)oc2cc(Cl)cnc21	inactive	
CNC(=O)ON=C(SC)C(=O)N(C)C	inactive	
CCOP(=S)(OCC)OC(Cl)C(Cl)(Cl)Cl (stereo not given)	inactive	
CCCOc1nn(C(=O)NS(=O)(=O)c2ccccc2C(=O)OC)c(=O)n1C	inactive	
CSc1nnc(C(C)(C)C)c(=O)n1N	inactive	
CCOC(=O)CC(SP(=O)(OC)OC)C(=O)OCC (stereo not given)	inactive	
CC(C)=CC1C(C(=O)OCN2C(=O)C3=C(CCCC3)C2=O)C1(C)C (stereo not given)		9.93 µM (active)
C#CC(C)(C)NC(=O)c1cc(Cl)cc(Cl)c1	inactive	
COP(=O)(OC)C(O)C(Cl)(Cl)Cl (stereo not given)	inactive	
